Data on 13 compounds can be found in PubChem BioAssay.

Assay [1] in a line: Her2 expression decrease, cell viability multiplex – SKBR3 breast tumor cells, AlphaScreen, ATP viability, primary screen (AID 461;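 active = Her2 level under about 52% in both replicate screens, with viability over 70% of control, limit read from the data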;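 for Her2 level: lower value means less Her2 protein in the cells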;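 for viability: percent of carrier control wells set as 100% viability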). To be noted: SKBR3 Her2 protein level, 18-24 h, measured here: SKBR3 viability, ATP luminescence, at 10 µM. A general note: Alpha assays give light when donor and acceptor beads are brought close together.
Assay [2] deals with Receptor tyrosine-protein kinase erbB-2 (Homo sapiens) (UniProt P04626). The assay is described as above. Conditions: 18-24 h, at 10 µM, stronger effect = lower value.
Sequence of Receptor tyrosine-protein kinase erbB-2 (Homo sapiens) (P04626 whole entry, looked up): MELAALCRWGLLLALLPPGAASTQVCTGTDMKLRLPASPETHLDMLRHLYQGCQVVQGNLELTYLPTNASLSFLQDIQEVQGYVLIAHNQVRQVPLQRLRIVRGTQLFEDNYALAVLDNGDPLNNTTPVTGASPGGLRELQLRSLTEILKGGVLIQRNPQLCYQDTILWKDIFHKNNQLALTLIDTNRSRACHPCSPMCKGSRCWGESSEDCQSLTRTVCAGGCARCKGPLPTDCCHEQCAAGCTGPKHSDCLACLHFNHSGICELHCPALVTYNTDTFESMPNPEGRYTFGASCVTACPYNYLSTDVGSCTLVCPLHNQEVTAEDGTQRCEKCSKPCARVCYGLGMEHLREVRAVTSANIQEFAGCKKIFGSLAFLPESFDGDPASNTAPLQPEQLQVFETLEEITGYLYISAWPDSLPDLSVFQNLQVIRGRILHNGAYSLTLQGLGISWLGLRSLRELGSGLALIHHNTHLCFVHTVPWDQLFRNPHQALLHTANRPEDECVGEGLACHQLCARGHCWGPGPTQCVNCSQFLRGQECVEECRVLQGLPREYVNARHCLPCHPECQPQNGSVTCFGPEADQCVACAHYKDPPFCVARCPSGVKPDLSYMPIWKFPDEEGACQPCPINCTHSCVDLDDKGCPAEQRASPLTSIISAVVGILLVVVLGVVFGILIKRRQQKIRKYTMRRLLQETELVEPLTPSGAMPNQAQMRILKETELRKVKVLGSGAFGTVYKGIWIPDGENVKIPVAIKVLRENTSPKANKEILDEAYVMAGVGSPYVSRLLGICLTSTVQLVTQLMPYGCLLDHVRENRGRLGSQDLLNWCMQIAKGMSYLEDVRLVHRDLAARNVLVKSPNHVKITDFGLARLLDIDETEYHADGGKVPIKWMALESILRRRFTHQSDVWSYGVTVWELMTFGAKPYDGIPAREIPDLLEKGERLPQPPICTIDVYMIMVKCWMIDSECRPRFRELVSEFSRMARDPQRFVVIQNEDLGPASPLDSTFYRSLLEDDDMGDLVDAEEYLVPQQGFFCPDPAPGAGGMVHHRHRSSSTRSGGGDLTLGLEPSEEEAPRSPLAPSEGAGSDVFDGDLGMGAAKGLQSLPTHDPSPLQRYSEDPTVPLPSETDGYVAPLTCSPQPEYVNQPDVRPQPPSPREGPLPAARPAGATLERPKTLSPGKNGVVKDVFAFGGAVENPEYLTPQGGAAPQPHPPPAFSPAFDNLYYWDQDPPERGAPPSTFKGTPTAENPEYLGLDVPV
Assay [3] in a line: reduced viability of SK-BR-3 breast cancer cells – cell-based, 24 h, human, pilot screen (AID 572;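 active = viability at or below 10% of carrier control in both of two separate runs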;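 note: compound exposure lasted between 18 and 24 h rather than exactly 24 h; 100% = carrier-treated control wells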). To be noted: SK-BR-3 viability, CellTiter-Glo luminescence, at 10 µM, stronger effect = lower value.
Assay [4] can be described thus: MRP1 drug-resistance reversers in H69AR cells – cell-based, doxorubicin co-treatment, pilot screen (AID 601). Conditions: CellTiter-Glo, 72 h, at 10 µM; for differential viability (reversal): stronger effect = higher value. A general note: Cellular ATP, detected with luciferase, serves as a proxy for viable cell number.
A short description of assay [5]: yeast transport mutant growth inhibition pilot in 384-well plates, post-Golgi transport modulator project (AID 636; in the data active = inhibition above about 31%). Conditions: absorbance 615 nm, about 18 h, stronger effect = higher value.
Assay [6] can be described thus: growth suppression of yeast trafficking mutant, preliminary HTS, modulators of trafficking downstream of Golgi apparatus project, 1536-format plate, OD 615 nm (AID 637; in the data active = inhibition above about 30%). To be noted: yeast transport mutant growth, absorbance 615 nm, 18 h; stronger effect = higher value.
A short description of assay [7]: H69AR cell proliferation blockers – human, duplicate replicates, primary screen (AID 580;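 active = viability at or under a set limit in both replicates, limit being median viability minus 3 SD, cut at about 48% in these data, passing the limit was not always enough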;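 note: 100% = mean luminescence of untreated wells and 0% = no signal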). Conditions: H69AR lung tumor cells viability, ATP luminescence, 72 h; at 10 µM; stronger effect = lower value.
Assay [8] is described as follows: HUVEC growth inhibition – cell-based, human, primary screen (AID 575;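 active = viability at or below 30% in both replicate assays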;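 note: 100% = median of untreated cell wells with 0.1% DMSO on each plate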). To be noted: HUVEC proliferation, CellTiter-Glo luminescence, 72 h; at 10 µM; stronger effect = lower value.
Assay [9] can be described thus: S. cerevisiae growth inhibition in permissive medium (OD615), pilot counter-assay for S. cerevisiae lifespan shortening project, permissive growth control (AID 705;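 active = growth inhibition above 25% in both replicates, a cutoff set 3 SD above the mean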). Conditions: OD615, 24 h, at 10 µM, stronger effect = higher value.
A short description of assay [10]: S. cerevisiae growth inhibition in restrictive medium, OD615, pilot screen, restrictive growth control, yeast lifespan reduction project (AID 706;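 active = growth inhibition above a set limit, 3 SD over mean compound inhibition, in both replicates, cut at about 43% in these data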;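 note: modified DeaD lifespan yeast strain shifted to restrictive glucose medium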). To be noted: OD615, 48 h, at 10 µM, stronger effect = higher value.
A short description of assay [11]: doxorubicin toxicity protection in MRP-1 cells – H69AR cells, CellTiter-Glo, duplicate, MRP-1 activator project, pilot screen (AID 807;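 active = viability increase at or above a cutoff of the median across tested compounds plus 3 SD, cut at about 8.5% in these data, passing the limit was not always enough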;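 note: compound pretreatment 18-22 h then 72 h combined with doxorubicin; 0% = doxorubicin alone and 100% = vehicle without doxorubicin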). Conditions: H69AR viability with doxorubicin, CellTiter-Glo luminescence; at 10 µM; stronger effect = higher value.
Assay [12] can be described thus: viability of HCT116 without oncogenic beta-catenin – human colon tumor cells, pilot screen (AID 823;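 active = cell viability at or below a set limit in both duplicate runs, the limit being the all-compound median minus 4 SD, cut at about 23% in these data, passing the limit was not always enough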;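 note: 0% = wells killed by 20 µM Hyamine and 100% = untreated DMSO cell wells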). Conditions: HCT116 beta-catenin knockout viability, CellTiter-Glo, 60 h; at 10 µM; stronger effect = lower value.
Assay [13] is described as follows: viability of PTEN-null HCT116 cells – cell-based, HCT116 clonal line, CellTiter-Glo, pilot screen (AID 824;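 active = viability at or below 27.92% in each of two runs, the all-compound median minus 4 SD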;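 note: 0% = 20 µM Hyamine control and 100% = vehicle cell control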). To be noted: HCT116 PTEN-deleted viability, 60 h, at 10 µM, stronger effect = lower value.
A short description of assay [14]: RAM pathway blockade in budding yeast – dse1pr::URA3 reporter, 5-FOA selection, pilot screen (AID 869;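 active = inhibition over a set limit, the all-compound mean plus 3 SD, in both replicate runs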;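 note: 0% = DMSO wells with no growth and 100% = 10 µM 1-NA-PP1 with full growth; RAM network block rescues cells from 5-FOA so hits raise OD615 growth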). Conditions: S. cerevisiae dse1pr::URA3 5-FOA growth, OD615, 2 d; at 10 µM; stronger effect = higher value; strain carries analog-sensitive mutant Cbk1 kinase.
Setting [15] is: H69AR cells + 2 uM doxorubicin, measured here: viability with 2 uM doxorubicin, stronger effect = lower value.
The mark [16] stands for this setting: H69AR cells, compound alone cytotoxicity.

Inconclusive results are not listed. Calls of active or inactive are those of the source.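 Rule for the calls, unless noted: active = viability loss from added drug above about 55%, and viability with drug at most 40%, in both replicates (limit read from the data, passing the limit was not always enough); inconclusive = both conditions met in only one replicate; inactive = neither replicate meets both conditions.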

`CCCc1ccc(Oc2cn[nH]c2-c2ccc(O)c(C)c2O)cc1`: the viability (usually a read-out of living cells in per cent, often relative to untreated cells) in assay [1] is 106%; in assay [3] it was 106% (inactive); in assay [4] (setting [15]), 34.6%; in [4] (setting [16]), 8.33%. For the same compound, the Her2 level in assay [2] is 76.5% (inactive). Besides, the differential viability (reversal) in [4] (H69AR cells + 2 uM doxorubicin) was -26.3% (inactive). Further, the inhibition in assay [5] and in assay [6] was 100% (active) in each case.
`CCC1CCc2c(sc3ncnc(N4CCOCC4)c23)C1` (stereo unspecified): the viability in assay [1] was 89.5%; in assay [3], 89.5% (inactive); in [7], 89.3% (inactive); in assay [4] (setting [15]) it was 104%; in [4] (setting [16]), 89.3%. In addition, the Her2 level in assay [2] was 87% (inactive). Also, the differential viability (reversal) in assay [4] (H69AR cells + 2 uM doxorubicin) was -14.3% (inactive). Also, the inhibition (commonly the relative decrease from the control value, in per cent) in assay [5] was -5.14% (inactive); in assay [6], -0.16% (inactive).
As for `Cn1c(=O)[nH]c(=O)c2c1nc(CN1CCN(c3cccc(Cl)c3)CC1)n2CCc1ccccc1`, the viability is 75% in assay [1], 75% (inactive) in [3], 24.8% in assay [4] (setting [15]) and 23.5% in assay [4] (setting [16]). The Her2 level in assay [2] is 96% (inactive). Also, the differential viability (reversal) in [4] (H69AR cells + 2 uM doxorubicin) was -1.32% (inactive). The inhibition was -1.04% (inactive) in assay [5] and -6.98% (inactive) in [6].
For the compound `OC(CCN1CCCC1)(c1ccccc1)C1CCCCC1` (stereo unspecified), the viability in [3] is 93% (inactive); in assay [8], 69.5% (inactive); in [7], 95.9% (inactive); in assay [4] (setting [15]), 89.3%; in [4] (setting [16]), 95.9%. The differential viability (reversal) in [4] (H69AR cells + 2 uM doxorubicin) is 6.63% (inactive).
`Cc1ccc(C(=O)/C=C/Nc2cccc(O)c2)cc1`: the viability in assay [1] was 111%; in assay [3], 111% (inactive); in assay [7] it was 85.1% (inactive); in [4] (setting [15]), 82.1%; in assay [4] (setting [16]), 85.1%. For the same compound, in assay [2], the Her2 level is 76% (inactive). For the same compound, the differential viability (reversal) in [4] (H69AR cells + 2 uM doxorubicin) is 3.02% (inactive). Besides, the inhibition was -7.03% (inactive) in [5] and -1.83% (inactive) in assay [6].
In the case of `O=C(NC1CCCc2ccccc21)C1CCN(c2nnc(-n3cccc3)s2)CC1` (stereo unspecified), the viability in [1] was 84.5%; in assay [3], 84.5% (inactive); in assay [7] it was 97.3% (inactive); in assay [4] (setting [15]), 90.6%; in [4] (setting [16]), 97.3%; in [12] it was 89.5% (inactive). The viability in [13] is 85% (inactive). Further, in assay [2], the Her2 level was 94.5% (inactive). Besides, the differential viability (reversal) in [4] (H69AR cells + 2 uM doxorubicin) was 6.74% (inactive). Further, the figures for the inhibition in assay [5], in assay [6] and in assay [14] were 1.41% (inactive), -2% (inactive) and 1.14% (inactive), respectively. Besides, the growth inhibition is -1.88% (inactive) in [9] and -6.53% (inactive) in assay [10]. Moreover, the viability increase in assay [11] was -4.06% (inactive).
As to `O=C1c2ccccc2-c2ccc(C(=O)N3CCOCC3)cc21`, the viability in assay [3] was 87% (inactive); in assay [8] it was 105% (inactive); in [7] it was 89.7% (inactive); in [4] (setting [15]) it was 92.5%; in assay [4] (setting [16]), 89.7%. Besides, in assay [4] (H69AR cells + 2 uM doxorubicin), the differential viability (reversal) is -2.82% (inactive). Further, the inhibition in [5] was -2.7% (inactive); in assay [6] it was 29.4% (inactive).
In the case of `Nc1cc(N)nc(SCc2ccccc2)n1`, the viability was 94% (inactive) in [3]; 90.8% (inactive) in assay [8]; 85.6% (inactive) in assay [7]; 92.4% in [4] (setting [15]); 85.6% in assay [4] (setting [16]). Besides, the differential viability (reversal) in assay [4] (H69AR cells + 2 uM doxorubicin) was -6.86% (inactive). Also, the inhibition in assay [5] was -0.68% (inactive); in [6], 9.27% (inactive).
In the case of `CC(=O)[C@H]1[C@H](C#N)C[C@H]2[C@@H]3CC=C4C[C@@H](O)CC[C@]4(C)[C@H]3CC[C@@]21C`, the viability is 136% (inactive) in [3]; 103% (inactive) in assay [8]; 87% (inactive) in assay [7]; 85.2% in assay [4] (setting [15]); 87% in assay [4] (setting [16]). The differential viability (reversal) in assay [4] (H69AR cells + 2 uM doxorubicin) was 1.78% (inactive). Moreover, the values for the inhibition in assay [5] and in assay [6] were -2.73% (inactive) and 7.33% (inactive), respectively.
For the compound `COc1ccc(/C(O)=C2\C(=O)C(=O)N(c3cc(C)on3)C2c2ccccc2OC)cc1` (stereo unspecified), the viability is 105% (inactive) in [3]; 101% (inactive) in [8]; 78.5% (inactive) in assay [7]; 85.3% in [4] (setting [15]); 78.5% in [4] (setting [16]). In assay [4] (H69AR cells + 2 uM doxorubicin), the differential viability (reversal) was -6.79% (inactive). The inhibition in assay [5] was -8.27% (inactive); in assay [6] it was -5.09% (inactive).
For `Cc1ccc(-n2nc3cc(Cl)c(NC(=O)c4ccco4)cc3n2)cc1`, the viability is 116% (inactive) in assay [3]; 92.6% (inactive) in assay [8]; 42.7% (active) in [7]; 48.7% in assay [4] (setting [15]); 42.7% in assay [4] (setting [16]). Further, the differential viability (reversal) in [4] (H69AR cells + 2 uM doxorubicin) was -5.97% (inactive). Besides, the inhibition in [5] was -7.53% (inactive); in [6], 2.7% (inactive).
Take `CCOC(=O)c1ccc(CNC(=O)C(Cc2c[nH]c3ccccc23)NC(C)=O)o1` (stereo unspecified): the viability was 90% (inactive) in assay [3]; 90.3% (inactive) in [8]; 101% (inactive) in assay [7]; 92.3% in [4] (setting [15]); 101% in [4] (setting [16]). In assay [4] (H69AR cells + 2 uM doxorubicin), the differential viability (reversal) is 8.63% (inactive). Besides, the inhibition in assay [5] was -6.99% (inactive); in assay [6], 0.36% (inactive).
`COc1ccc(-c2ccc(=O)n(Cc3cc(=O)n4ccccc4n3)n2)cc1`: the viability is 102% (inactive) in assay [3]; 107% (inactive) in assay [8]; 97% (inactive) in assay [7]; 91.1% in [4] (setting [15]); 97% in [4] (setting [16]). The differential viability (reversal) in assay [4] (H69AR cells + 2 uM doxorubicin) is 5.91% (inactive). Also, the results for the inhibition in assay [5] and in assay [6] were -3.38% (inactive) and 4.36% (inactive), respectively.
